HCMV inh = blocks human cytomegalovirus replication; AID 1259415; HFF cells, HCMV-luciferase reporter, 72 h; hits give low values; activity change, negative = inhibition, % at 57.5 µM; hit rate 4.5% among 410,000; in the data active means activity change below about -60%; inconclusive means no clear call, values can overlap the other calls; inactive means above about -39%
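Steps: HFFs plated, 16 h 37C; compounds added; HCMV-luciferase added to MOI 1 PFU/cell; 72 h 37C; OneGlo reagent, 5 min room temperature; luminescence read, normalized to controls.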
FMDV antiviral = foot and mouth disease virus antiviral activity. FMDV antiviral cell-based qHTS. Potency, µM (series often up to 57.9 µM), for the others: at the highest dose activity change, negative = inhibition, actives largely listed as inhibitors. hit rate 1.2% among 410,000; calls by dose curve; tested in HEK293T cells; further: read-out not given here; potency means the concentration at half of the fitted maximal effect; nearly all actives have a fitted effect of over 45% in size
HCV inh = HCV inhibition. Huh7.5.1 HCVcc-Cre infection, luciferase reporter, 44 h. hit rate 3.4% among 340,000. AID 651820. Potency, µM (doses to about 41.8 µM), for inactives: at the highest dose activity change, negative = inhibition, hits mostly inhibitors; active means well fitted inhibition curve with a large enough effect; inconclusive means small, poorly fitted or top-dose-only effect, or another doubt; inactive means no such curve, though single readings can be large or run the other way; further: potency means the concentration at half of the fitted maximal effect
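Reporter virus HCVcc-Cre (~0.5 moi) infects cells exposed to compound; seeding density 1,000 cells/well with 4 h settling beforehand. Luminescence, 15 sec read, taken 44 h post-infection following a 15 min RT substrate incubation.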
Vaccinia Venus = inhibitors of vaccinia virus (Venus reporter) | Potency, µM (series often up to 36.5 µM), for the others: top-dose activity change, negative = inhibition, hits mostly inhibitors | AID 720580 | Vaccinia virus Venus reporter expression, fluorescence | hit rate 0.46% among 330,000; calls by dose curve; tested in A549 cells; further: potency means the concentration at half of the fitted maximal effect; nearly all actives have a fitted effect of over 30% in size
Vaccinia mCherry = inhibitors of vaccinia virus infection (mCherry reporter signal); Vaccinia virus mCherry reporter infection, fluorescence; Potency, µM (titrated, usually from 36.5 µM), inactives show at the top dose activity change, negative = inhibition, actives largely listed as inhibitors; hit rate 0.63% among 310,000; AID 720579; calls by dose curve; tested in A549 cells; further: potency means the concentration at half of the fitted maximal effect; nearly all actives have a fitted effect of over 35% in size
* = called active by the depositor; [ ] = remark or other dose. The list is not random: actives were taken first. Their share in the collection is about 7.3%. On the % scale 0 is the no-effect control and ±100 the full control effect.

How did c1ccc(-n2nnnc2NCCc2c[nH]c3ccccc23)cc1 do in these assays?
HCMV inh: 1.1; FMDV antiviral: 54.1%; HCV inh: -21.1%

How did CN1CCN(C(=O)c2ccc3c(c2)S(=O)(=O)c2ccccc2C3=O)CC1 do in these assays?
HCMV inh: -62.5*; FMDV antiviral: -12.5%; HCV inh: -17.7%[8.37 µM]; Vaccinia Venus: -17.1%; Vaccinia mCherry: inconclusive

What do the screens show for `CCOc1ccc(N2CC(c3nc4ccccc4n3CCCOc3ccccc3OC)CC2=O)cc1` (stereo unspecified)?
HCMV inh: 4.1; FMDV antiviral: -14.9%; Vaccinia Venus: -2.7%; Vaccinia mCherry: -7.9%

What do the screens show for `CN1C(=O)c2cccc3c(Cl)ccc(c23)C1=O`?
HCMV inh: -36.3; HCV inh: -15.2%; Vaccinia Venus: 8.4%; Vaccinia mCherry: -9.9%

How did O=C(C1CCCN(S(=O)(=O)c2ccc(Br)cc2)C1)N1CCN(Cc2ccccc2)CC1 (stereo unspecified) do in these assays?
HCMV inh: -22.3; FMDV antiviral: -15.3%; HCV inh: 11.2µM*; Vaccinia Venus: inconclusive; Vaccinia mCherry: inconclusive

How did COC(=O)Cn1c(CN2CCc3ccccc3C2)nc2c1c(=O)n(C)c(=O)n2C do in these assays?
HCMV inh: -66.4*; FMDV antiviral: inconclusive; HCV inh: -24.4%; Vaccinia Venus: -5.2%; Vaccinia mCherry: inactive

Results for CCc1ccccc1NC(=O)Cn1nc(CC)n2c(cc3sccc32)c1=O ?
HCMV inh: -3.0; FMDV antiviral: -18.5%; Vaccinia Venus: -18.9%; Vaccinia mCherry: -19.8%

How did O=C(Nc1ccc(Cl)c(Cl)c1)Nc1cc(S(=O)(=O)N2CCOCC2)ccc1N1CCCC1 do in these assays?
HCMV inh: -67.5*; FMDV antiviral: -16.2%; HCV inh: inconclusive; Vaccinia Venus: inconclusive; Vaccinia mCherry: inconclusive

Results for CSc1nccc(NC(=O)c2cccc(Br)c2)n1 ?
HCMV inh: -31.8; FMDV antiviral: inconclusive; HCV inh: 10µM*; Vaccinia Venus: -18.7%; Vaccinia mCherry: inactive

What do the screens show for `Clc1cccc(CNc2cc(-c3ccccc3)nc3nncn23)c1`?
HCMV inh: -61.7*; FMDV antiviral: inconclusive; Vaccinia Venus: -25.2%; Vaccinia mCherry: -3.8%

What do the screens show for `O=C(Nc1nc(-c2ccccn2)cs1)c1cccc(S(=O)(=O)N2CCOCC2)c1`?
HCMV inh: 0.0; FMDV antiviral: -13.9%; HCV inh: 3.55µM*

Results for Cc1ccccc1NC(=O)c1ccc(F)c(S(=O)(=O)NCC2CCCO2)c1 (stereo unspecified) ?
HCMV inh: 28.3; FMDV antiviral: 30.0%; HCV inh: -12.2%

Results for Cc1ccc(-c2nnc(NCc3ccccc3)c3ccccc23)cc1 ?
HCMV inh: -32.3; FMDV antiviral: inconclusive; HCV inh: 11.2µM*; Vaccinia Venus: -3.0%; Vaccinia mCherry: -10.7%

How did C[C@@H]1C=CC(=O)O[C@@H]1c1ccc(Cl)cc1 do in these assays?
HCMV inh: -91.5*; FMDV antiviral: 28.2µM*; HCV inh: -17.1%; Vaccinia Venus: 3.55µM*; Vaccinia mCherry: inconclusive

How did CC(C)n1c(CN(C)Cc2ccccc2)nc2c1c(=O)n(C)c(=O)n2C do in these assays?
HCMV inh: -88.9*; FMDV antiviral: 17.8µM*; HCV inh: inconclusive; Vaccinia Venus: -8.4%; Vaccinia mCherry: inactive

How did CC(C)(C)c1nnc2sc(SCC(=O)c3ccccc3)nn2c1=O do in these assays?
HCMV inh: 67.4; FMDV antiviral: -53.6%; HCV inh: 0.9%; Vaccinia Venus: -16.2%

How did [O-][n+]1ccccc1/C=C/c1ccccc1 do in these assays?
HCMV inh: 13.3; FMDV antiviral: 25.1%; HCV inh: 9.6%; Vaccinia Venus: -8.9%; Vaccinia mCherry: inactive

What do the screens show for `CC(=O)c1sc(NC(=O)C2CCN(c3ncnc4sc(C)c(C)c34)CC2)nc1-c1ccccc1`?
HCMV inh: -19.3; FMDV antiviral: 4.2%; HCV inh: inconclusive; Vaccinia Venus: -1.2%; Vaccinia mCherry: inactive

How did O=C(O)Cn1cc(/C=C2\C(=O)NC(=O)N(c3ccc(Cl)cc3)C2=O)c2ccccc21 do in these assays?
HCMV inh: 31.8; FMDV antiviral: -4.1%; HCV inh: 17.6%

What do the screens show for `C[C@@H]1NS(=O)(=O)c2ccc(F)cc2O[C@@H]1c1ccccc1`?
HCMV inh: 26.9

How did CN1CCN(C2CCN(c3ccc(Nc4nnc(Cl)c(Nc5ccccc5S(C)(=O)=O)n4)c(OC(CF)CF)c3)CC2)CC1 do in these assays?
HCMV inh: -0.1; FMDV antiviral: -18.8%; HCV inh: 11.2µM*; Vaccinia Venus: inconclusive; Vaccinia mCherry: inconclusive

Results for Cn1c(=O)oc2cc(S(=O)(=O)Nc3cccc4c3CCCC4)ccc21 ?
HCMV inh: -90.7*; FMDV antiviral: 9.1%; HCV inh: -4.3%; Vaccinia Venus: -5.7%; Vaccinia mCherry: -23.4%

Results for Cc1cc(/C=C2/SC(=S)N(c3cccc(Cl)c3)C2=O)c(C)n1-c1cccnc1 ?
HCMV inh: -93.2*; FMDV antiviral: inconclusive; HCV inh: 2.24µM*; Vaccinia Venus: inconclusive; Vaccinia mCherry: inconclusive

What do the screens show for `O=C(NCCCN1CCN(c2ccccc2F)CC1)c1ccc2nc(CCc3ccccc3)oc2c1`?
HCMV inh: -100.7*; FMDV antiviral: inconclusive; Vaccinia Venus: -15.5%[7.34 µM]; Vaccinia mCherry: -12.0%[7.34 µM]

How did CCNC(=O)c1c(NC(=O)c2nc(SC)ncc2Cl)sc2c1CCCC2 do in these assays?
Vaccinia Venus: -12.4%; Vaccinia mCherry: -12.0%

How did CCc1ccc(NC(=O)CSc2nc3ccccc3c(=O)n2CCNC(C)=O)cc1 do in these assays?
HCMV inh: -15.5; FMDV antiviral: -25.0%; Vaccinia Venus: -2.8%; Vaccinia mCherry: -2.7%

How did Cc1ccccc1N1CCN(C2CCCN(C(=O)c3ccccn3)C2)CC1 (stereo unspecified) do in these assays?
HCMV inh: -1.2; FMDV antiviral: 7.1%; HCV inh: inconclusive; Vaccinia Venus: -13.0%; Vaccinia mCherry: -19.3%

What do the screens show for `CCOc1ccc(/C=C/C(=O)OCC(=O)NCCc2ccc(OCC)c(OCC)c2)cc1OC`?
HCMV inh: -5.3; FMDV antiviral: -25.5%; HCV inh: 7.94µM*; Vaccinia Venus: -10.7%; Vaccinia mCherry: -11.3%

How did O=C(NCc1ccco1)c1ccccc1-c1ccccc1 do in these assays?
HCMV inh: -79.8*; FMDV antiviral: -15.3%; HCV inh: -4.1%

What do the screens show for `CCSC1=C(C#N)C(c2cccs2)C(C(=O)OC)=C(C)N1` (stereo unspecified)?
HCMV inh: 40.6; FMDV antiviral: -24.2%; HCV inh: -15.2%; Vaccinia Venus: -18.3%; Vaccinia mCherry: -16.2%

What do the screens show for `COc1ccc(C(CNC(=O)c2cccc(N(C)C)c2)N2CCCC2)cc1` (stereo unspecified)?
HCMV inh: 86.9; FMDV antiviral: 8.2%; HCV inh: -6.7%
